Measured values as given in PubChem BioAssay (Tox21).
Results filed as inconclusive are left out. A call without a number means that no potency is given here. Calls of active or inactive are those of the source. Unless noted, calls follow the shape of the full dose curve.

Assay: qHTS assay for small molecules that induce genotoxicity in human embryonic kidney cells expressing luciferase-tagged ATAD5 (AID 651632; active = well fitted activation curve with a large enough effect in the repeat runs; also: nearly all actives have a fitted effect of over 15% in size; also: potency is read from the fitted curve at half-maximal effect)
Conditions: HEK293T ATAD5-luciferase induction, 16 h; series mostly up to 83.3 µM
In short: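 DMSO vehicle served as the control. HEK293T reporter cells, 16 hr at 37C, then 30 min Amplite at room temperature; ATAD5 induction is measured as luciferase activity.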

SMILES | Potency
CC(C(=O)O)c1cccc(Oc2ccccc2)c1 (stereo not given) | inactive
CCOc1ccc2nc(S(N)(=O)=O)sc2c1 | inactive
O=C(O)c1cn(C2CC2)c2cc(N3CCNCC3)c(F)cc2c1=O | inactive
CCC(C(=O)NC(=O)NC(C)=O)c1ccccc1 (stereo not given) | inactive
CCCCCCC#CC(=O)OC | inactive
NC(=O)N[C@@H](CCC(=O)O)C(=O)O | inactive
COc1cc(C(=O)NCc2ccc(OCCN(C)C)cc2)cc(OC)c1OC | inactive
C=C(C)C(=O)OCC1CCCO1 (stereo not given) | inactive
COc1c(N2CCNC(C)C2)c(F)cc2c(=O)c(C(=O)O)cn(C3CC3)c12 (stereo not given) | inactive
O=S(=O)(O)c1cccc2ccccc12 | inactive
NC(CCC(=O)O)C(=O)O (stereo not given) | inactive
CC(=O)NC(=O)c1ccccc1O | inactive
Cc1ncc(COP(=O)(O)O)c(C=O)c1O | inactive
O=C1CCCCCCCCCCCCCCO1 | inactive
C=CCCCCCCCCC(=O)OCC | inactive
Cc1cccc(C)c1NC(=O)CC12CCCN1CCC2 | inactive
CC[N+](CC)(CC)CCOc1cccc(OCC[N+](CC)(CC)CC)c1OCC[N+](CC)(CC)CC | inactive
CN(C)C(=O)Oc1ccc[n+](C)c1 | inactive

SMILES | Potency
COc1cc(-c2ccc(=O)[nH]n2)ccc1OC(F)F | 13.3 µM (active)
CCCCc1nc(Cl)c(CO)n1Cc1ccc(-c2ccccc2-c2nn[nH]n2)cc1 | inactive
CO/N=C(\C(=O)N[C@@H]1C(=O)N2C(C(=O)O)=C(CSc3nc(=O)c(O)nn3C)CS[C@H]12)c1csc(N)n1 | inactive
CCCCCCCCCCOc1cc2c(=O)c(C(=O)OCC)c[nH]c2cc1OCC | inactive
COc1cc(C)nc(-n2nc(C)cc2OC)n1 | inactive
Nc1c2c(nc3c1CCC3)CCCC2 | inactive
CCN1C=CN(C)C1C (stereo not given) | inactive
Cc1ccnc(NS(=O)(=O)c2ccc(N)cc2)n1 | inactive
C=CCCC(=O)O | inactive
O=C(O)Cc1csc(-c2ccc(Cl)cc2)n1 | inactive
CC[N+](CC)(CC(=O)Nc1c(C)cccc1C)Cc1ccccc1 (tested in a mixture with another compound) | inactive
CCN(Cc1ccccc1)c1ccccc1 | inactive
NC(=O)N1c2ccccc2CC(=O)c2ccccc21 | inactive
CN1C(C)(C)CC(O)CC1(C)C | inactive
CCO[Si](OCC)(OCC)c1ccccc1 | inactive
CC1CCC(CO)CC1 (stereo not given) | inactive
CCCCCC(C)N (stereo not given) | inactive

Assay: qHTS assay for small molecule agonists of the p53 signaling pathway - cell viability (AID 651633);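 also: p53RE-bla HCT reporter cells with a stable beta-lactamase p53 reporter; nearly all actives have a fitted effect of over 30% in size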
Conditions: p53RE-bla HCT-116 viability, ATP luminescence, 16 h; series mostly up to 83.3 µM
In short: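 p53RE-bla cells were treated with compound for 16 hours at 37 C. Cytotoxicity was then measured as CellTiter-Glo luminescence after 30 min at room temperature.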

SMILES | Potency
CC(C(=O)O)c1cccc(Oc2ccccc2)c1 (stereo not given) | inactive
CCOc1ccc2nc(S(N)(=O)=O)sc2c1 | inactive
O=C(O)c1cn(C2CC2)c2cc(N3CCNCC3)c(F)cc2c1=O | inactive
CCC(C(=O)NC(=O)NC(C)=O)c1ccccc1 (stereo not given) | inactive
CCCCCCC#CC(=O)OC | inactive
NC(=O)N[C@@H](CCC(=O)O)C(=O)O | inactive
COc1cc(C(=O)NCc2ccc(OCCN(C)C)cc2)cc(OC)c1OC | inactive
C=C(C)C(=O)OCC1CCCO1 (stereo not given) | inactive
COc1c(N2CCNC(C)C2)c(F)cc2c(=O)c(C(=O)O)cn(C3CC3)c12 (stereo not given) | inactive
O=S(=O)(O)c1cccc2ccccc12 | inactive
NC(CCC(=O)O)C(=O)O (stereo not given) | inactive
CC(=O)NC(=O)c1ccccc1O | inactive
Cc1ncc(COP(=O)(O)O)c(C=O)c1O | inactive
O=C1CCCCCCCCCCCCCCO1 | inactive
C=CCCCCCCCCC(=O)OCC | inactive
Cc1cccc(C)c1NC(=O)CC12CCCN1CCC2 | inactive
CC[N+](CC)(CC)CCOc1cccc(OCC[N+](CC)(CC)CC)c1OCC[N+](CC)(CC)CC | inactive
CN(C)C(=O)Oc1ccc[n+](C)c1 | inactive

SMILES | Potency
COc1cc(-c2ccc(=O)[nH]n2)ccc1OC(F)F | inactive
CCCCc1nc(Cl)c(CO)n1Cc1ccc(-c2ccccc2-c2nn[nH]n2)cc1 | inactive
CO/N=C(\C(=O)N[C@@H]1C(=O)N2C(C(=O)O)=C(CSc3nc(=O)c(O)nn3C)CS[C@H]12)c1csc(N)n1 | inactive
CCCCCCCCCCOc1cc2c(=O)c(C(=O)OCC)c[nH]c2cc1OCC | inactive
COc1cc(C)nc(-n2nc(C)cc2OC)n1 | inactive
Nc1c2c(nc3c1CCC3)CCCC2 | inactive
CCN1C=CN(C)C1C (stereo not given) | inactive
Cc1ccnc(NS(=O)(=O)c2ccc(N)cc2)n1 | inactive
C=CCCC(=O)O | inactive
O=C(O)Cc1csc(-c2ccc(Cl)cc2)n1 | inactive
CC[N+](CC)(CC(=O)Nc1c(C)cccc1C)Cc1ccccc1 (tested in a mixture with another compound) | inactive
CCN(Cc1ccccc1)c1ccccc1 | inactive
NC(=O)N1c2ccccc2CC(=O)c2ccccc21 | inactive
CN1C(C)(C)CC(O)CC1(C)C | inactive
CCO[Si](OCC)(OCC)c1ccccc1 | inactive
CC1CCC(CO)CC1 (stereo not given) | inactive
CCCCCC(C)N (stereo not given) | inactive

Assay: qHTS assay for small molecules that induce genotoxicity in human embryonic kidney cells expressing luciferase-tagged ATAD5 - cell viability (AID 651634); also: nearly all actives have a fitted effect of over 25% in size
Conditions: HEK293T ATAD5-luc cells viability, CellTiter-Fluor, 15.5 h; series mostly up to 83.3 µM
In short: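 Here HEK293T cells with the ATAD5 luciferase reporter are incubated with test compounds for 15.5 hr, and cytotoxicity is then gauged by measuring protease activity in live cells using fluorescence.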

SMILES | Potency
CC(C(=O)O)c1cccc(Oc2ccccc2)c1 (stereo not given) | inactive
CCOc1ccc2nc(S(N)(=O)=O)sc2c1 | inactive
O=C(O)c1cn(C2CC2)c2cc(N3CCNCC3)c(F)cc2c1=O | inactive
CCC(C(=O)NC(=O)NC(C)=O)c1ccccc1 (stereo not given) | inactive
CCCCCCC#CC(=O)OC | inactive
NC(=O)N[C@@H](CCC(=O)O)C(=O)O | inactive
COc1cc(C(=O)NCc2ccc(OCCN(C)C)cc2)cc(OC)c1OC | inactive
C=C(C)C(=O)OCC1CCCO1 (stereo not given) | inactive
COc1c(N2CCNC(C)C2)c(F)cc2c(=O)c(C(=O)O)cn(C3CC3)c12 (stereo not given) | inactive
O=S(=O)(O)c1cccc2ccccc12 | inactive
NC(CCC(=O)O)C(=O)O (stereo not given) | inactive
CC(=O)NC(=O)c1ccccc1O | inactive
Cc1ncc(COP(=O)(O)O)c(C=O)c1O | inactive
O=C1CCCCCCCCCCCCCCO1 | inactive
C=CCCCCCCCCC(=O)OCC | inactive
Cc1cccc(C)c1NC(=O)CC12CCCN1CCC2 | inactive
CC[N+](CC)(CC)CCOc1cccc(OCC[N+](CC)(CC)CC)c1OCC[N+](CC)(CC)CC | inactive
CN(C)C(=O)Oc1ccc[n+](C)c1 | inactive

SMILES | Potency
COc1cc(-c2ccc(=O)[nH]n2)ccc1OC(F)F | inactive
CCCCc1nc(Cl)c(CO)n1Cc1ccc(-c2ccccc2-c2nn[nH]n2)cc1 | inactive
CO/N=C(\C(=O)N[C@@H]1C(=O)N2C(C(=O)O)=C(CSc3nc(=O)c(O)nn3C)CS[C@H]12)c1csc(N)n1 | inactive
CCCCCCCCCCOc1cc2c(=O)c(C(=O)OCC)c[nH]c2cc1OCC | inactive
COc1cc(C)nc(-n2nc(C)cc2OC)n1 | inactive
Nc1c2c(nc3c1CCC3)CCCC2 | inactive
CCN1C=CN(C)C1C (stereo not given) | inactive
Cc1ccnc(NS(=O)(=O)c2ccc(N)cc2)n1 | inactive
C=CCCC(=O)O | inactive
O=C(O)Cc1csc(-c2ccc(Cl)cc2)n1 | inactive
CC[N+](CC)(CC(=O)Nc1c(C)cccc1C)Cc1ccccc1 (tested in a mixture with another compound) | inactive
CCN(Cc1ccccc1)c1ccccc1 | inactive
NC(=O)N1c2ccccc2CC(=O)c2ccccc21 | inactive
CN1C(C)(C)CC(O)CC1(C)C | inactive
CCO[Si](OCC)(OCC)c1ccccc1 | inactive
CC1CCC(CO)CC1 (stereo not given) | inactive
CCCCCC(C)N (stereo not given) | inactive
